Screens from PubChem.
Caspase-1 inhib – blocks human caspase-1 allosterically or competitively; 0.03% of 75,000 active; Caspase-1 enzyme, Ac-WEHD-AFC fluorogenic rate; AID 900; Potency, µM (top dose mostly 57.5 µM), without a hit: at the top dose activity change, negative = inhibition, hits mostly inhibitors;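 further: plate controls were vehicle for no effect and no substrate for full effect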
Target sequence (P29466 120-297 limits assumed): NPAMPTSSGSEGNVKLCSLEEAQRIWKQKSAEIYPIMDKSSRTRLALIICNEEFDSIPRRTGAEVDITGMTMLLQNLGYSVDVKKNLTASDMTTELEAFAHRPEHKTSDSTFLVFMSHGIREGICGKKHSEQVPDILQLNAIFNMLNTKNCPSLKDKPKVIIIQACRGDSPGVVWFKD
Target sequence (P29466 317-404 limits assumed): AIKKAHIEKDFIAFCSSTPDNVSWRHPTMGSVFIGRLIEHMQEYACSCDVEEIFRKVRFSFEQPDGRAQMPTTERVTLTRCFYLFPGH
ALOX15 inhib – 15-hLO (ALOX15) enzyme inhibition. P16050. purified 15hLO-1, xylenol orange hydroperoxide absorbance. Potency, µM (series often up to 57.1 µM), without a hit: at the top dose activity change, negative = inhibition, most hits filed as inhibitors. 1.4% of 74,000 active. AID 887; further: on the % scale 0 is the no-effect control and ±100 the full control effect; nearly all actives have a fitted effect of over 55% in size
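Quantitative HTS in 25 mM Hepes pH 7.5 containing 0.01% Triton X-100: human 15hLO-1 at 40 nM, arachidonic acid at 50 uM, 6 min turnover. Product quantified via ferrous oxidation/xylenol orange, 573:405 nm absorbance ratio.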
TSHR agonist – agonists of human thyroid stimulating hormone receptor | AID 926 | Potency, µM (titrated, usually from 57.1 µM), without a hit: top-dose activation, actives largely listed as activators | 0.48% of 73,000 active | HEK293-CNG-TSHR cells (CNG channel as cAMP sensor), membrane potential dye, cAMP | P16473; active means well fitted activation curve with a large enough effect in the main read-out, with a control signal flat, not every such curve was filed as active; inconclusive means small, poorly fitted or top-dose-only effect, or a change in a side signal; inactive means no such curve, though single readings can be large or run the other way; % of control where 0% means no effect;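 further: the control signal comes from parental cells without the receptor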
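HEK 293 cells stably expressing TSHR and a cAMP-gated CNG channel; parental CNG-only cells as counterscreen. Cells preloaded 60 min with membrane potential dye plus 100 uM RO 20-1724, then compound 30 min; fluorescence read at 590 nm.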
Caspase-7 inhib – caspase-7 (human) inhibition, allosteric or competitive. recombinant caspase-7, Ac-DEVD-AFC fluorescence rate. Potency, µM (top dose mostly 57.5 µM), for the others: at the highest dose activity change, negative = inhibition, hits mostly inhibitors. 0.02% of 75,000 active. AID 889; active means well fitted inhibition curve with a large enough effect in the main read-out, with a control signal flat, not every such curve was filed as active; inconclusive means small, poorly fitted or top-dose-only effect, or a change in a side signal; further: % of control where 0% means no effect
HEK293 cAMP cs – counter-screen for TSHR agonists: cAMP increase in parental HEK293 | parental HEK293 CNG cAMP sensor, membrane potential fluorescence | 2.5% of 73,000 active | AID 938 | Potency, µM (doses to about 57.1 µM), for the others: top-dose activation, hits mostly activators; further: % of control where 0% means no effect; nearly all actives have a fitted effect of over 55% in size
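Counterscreen for endogenous-receptor signalling: CNG-channel HEK 293 cells report cAMP rise by membrane depolarization. After 60 min dye equilibration with 100 uM RO 20-1724, compounds incubated 30 min before bottom-read fluorescence at 590 nm.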
15-hLO-2 inh – blocks human 15-lipoxygenase 2 activity; AID 881; O15296; purified 15hLO-2, xylenol orange hydroperoxide absorbance; 0.56% of 110,000 active; Potency, µM (titrated, usually from 57.1 µM), inactives show top-dose activity change, negative = inhibition, hits mostly inhibitors; further: on the % scale 0 is the no-effect control and ±100 the full control effect; nearly all actives have a fitted effect of over 60% in size
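Enzyme 50 nM, AA 45 uM, 25 mM Hepes pH 7.5 + 0.01% Triton X-100; cpd preinc 15 min RT, rxn 90 min RT; stop/detect with 200 uM XO + 300 uM Fe(II) in 50 mM H2SO4, 30 min; A573/A405.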
Starred values were filed as active, the others as inactive; u = inconclusive; x = not tested or not shown; ! = a repeat was not active; [ ] = dose if it differs, or a comment. Only some compounds are listed: those with a hit (about 3% of all), similar ones and a draw of the others. Unless noted, the call rests on the fitted dose curve; in most records, active means well fitted curve in the direction sought with a large enough effect; inconclusive means small, poorly fitted or top-dose-only effect, or another doubt; inactive means no such curve, though single readings can be large; an effect the other way counts as inactive or inconclusive. Potency means the concentration at half of the fitted maximal effect.

SMILES	Caspase-1 inhib	ALOX15 inhib	TSHR agonist	Caspase-7 inhib	HEK293 cAMP cs	15-hLO-2 inh
COC(=O)CCC(=O)Nc1cccc(C(=O)Nc2cccc(Cl)c2)c1	x	x	x	x	x	6%
c1ccc(N2CCN(Cc3nnnn3C3CCCCC3)CC2)cc1	-2%	0%	u	1%	u	-5%
Cc1cnc(CNc2ncncc2-c2ccoc2)cn1	2%	-16%	u	-3%	u	-6%
COc1cc2[nH]c(=S)n(CC3CCCO3)c(=O)c2cc1OC (stereo not drawn)	0%	-4%	1%	1%	1%	0%
COc1ccc(CNc2nc(-c3ccccc3OC)nc3ccccc23)c(OC)c1	-2%	-26%	u	-3%	-40%	14%
CC1CC(C)CN(C(=O)CSc2nnc(-c3ccc(Cl)cc3)o2)C1 (stereo not drawn)	-3%	-3%	u	0%	u	1%
C(/C=C\c1ccccc1)=Nc1ccc2c(c1)Cc1ccccc1-2	-1%[11.5 µM]	11%[11.4 µM]	-8%[11.4 µM]	1%[11.5 µM]	-2%[11.4 µM]	-8%[11.4 µM]
CC12CCC(C(=O)N(NC(=O)c3cc(Cl)ccc3O)C1=O)C2(C)C (stereo not drawn)	x	x	x	x	x	1%
COc1cc(Cl)ccc1NC(=O)COc1ccccc1C(=O)N1CCN(c2ccc(O)cc2)CC1	-3%	25µM*	-1%	-6%	-3%	u
CCOC(=O)c1c(C)oc2c1c1c(c3ccccc32)OCN(Cc2cccnc2)C1	-17%	2µM*	-18%	-18%	-12%	15%
Oc1cc(CN2COc3ccccc32)c(O)cc1CNC1CCCCC1	-10%[11.5 µM]	u	-4%[11.4 µM]	0%[11.5 µM]	-4%[11.4 µM]	3.2µM*
CN(C)c1ccc(C(=C2C=CC(=[N+](C)C)C=C2)c2ccccc2)cc1	0%[11.5 µM]	32µM*!	5%[11.4 µM]	-2%[11.5 µM]	6%[11.4 µM]	5µM*
Cc1cccc(C(C)C)c1-n1nnnc1-c1ccccc1	-4%	u	u	-4%	20µM*	-4%
CCOc1ccccc1Cn1c(=O)oc2ccc(C)cc21	-3%	-9%	u	-3%	25µM*	x
C=CCn1c(SCC(=O)c2ccc(OC)cc2)nnc1-c1cc2cccc(OC)c2o1	-4%	-8%	u	-2%	u	-3%
CCCn1c(SCC(=O)Nc2ccccc2N2CCCCC2)nc2c1c(=O)n(C)c(=O)n2C	-3%	-26%	u	0%	1µM*	3%
O=C(OCC1CO1)C1CCCCC1C(=O)OCC1CO1 (stereo not drawn)	-1%	2%	20%	-3%	25%	-15%
Clc1ccc(OCCCc2nc(-c3cccnc3)no2)c(Cl)c1	-4%	4%	u	-4%	16µM*	34%
COc1ccccc1-c1ccc2ncnc(Nc3ccccc3)c2c1	-6%	-4%	u	-15%	16µM*	78%
NCCNS(=O)(=O)c1cccc2cnccc12	-4%	-1%[25.6 µM]	-3%	-2%	-2%	17%
Cc1cc(NC(=O)COC(=O)c2ccc(NS(=O)(=O)c3ccc(C)c(C)c3)cc2)no1	x	x	x	x	x	0%
CCOC(=O)Cc1csc(-n2sc3ccccc3c2=O)n1	-4%	0.2µM*	-3%	0%	3%	1.3µM*
OCCN(CCO)c1ncnc2c1sc1nc(N3CCOCC3)c3c(c12)CCCC3	x	x	x	x	x	-6%
CCOC(=O)c1c(NC(=O)Cn2c(C)nc3ccccc32)sc2c1CCC2	-5%	0%	25µM*	-6%	23%	0%
O=c1cnc2cnc(N3CCNCC3)nc2n1C1CC1	x	1%	u	u	u	-2%
O=C1CCC=C1[C@@H](O)CCc1ccccc1	0%[11.5 µM]	4%[11.4 µM]	-1%[11.4 µM]	0%[11.5 µM]	-3%[11.4 µM]	x
